# About 170 (0.05%) of roughly 340,000 compounds were called active. Where a call stands in place of a potency, no number is given. Not shown: some 26% with an inconclusive outcome. Calls come from the whole dose curve; as a rule, active = well fitted inhibition curve with a large enough effect in the signal ratio, with a control signal flat (not every such curve was filed as active); inconclusive = small, poorly fitted or top-dose-only effect, or effect the other way, or a change in a side signal; inactive = flat fitted curve, though single readings scatter; the % refers to the signal ratio. Many of the other results were omitted from the sample, so actives are more common in it than they were.
# Experiment: qHTS Assay to Find Inhibitors of Chronic Active B-Cell Receptor Signaling
# Settings: ABC-DLBCL IkBa-CBG/CBR reporter, luminescence ratio, 4 h; series mostly up to 46.1 µM
# Excerpt: NIH Molecular Libraries Probe Production Network [MLPCN] NIH Chemical Genomics Center [NCGC] MLPCN Grant: 1 R03 DA031086-01A1 PI Name: Dr. R. Eric Davis NCGC Assay Overview: Diffuse large B-cell lymphoma (DLBCL) is the most common category of non-Hodgkin lymphoma, with ~20,000 new cases per year in the United States. DLBCL should be regarded as a collection of different neoplasms. Microarray gene expression analysis has defined two principal types of DLBCL, named for their similarity to normal B cell stages or activation states: a germinal center B-cell (GCB) type, and an activated B-cell (ABC) type. In ABC-DLBCL, a constitutive high-level activity of the NF-kappaB family of transcription factors has been observed (1) and NF-kappaB target genes are more highly expressed in ABC primary tumors than in GCB tumors. Functional studies have shown a constitutive high-level activity of the IkappaB (inhibitor of kappa-B) kinase (IKK) complex. […] Further analysis of DLBCL primary tumors for NF-kappaB target gene expression imply that although CARD11 is required for constitutive IKK activity in all ABC-DLBCL lines, mutations in CARD11 may be the root cause of IKK activation only in lines or tumors with such mutations. In other words, CARD11 mutations may explain NF-kappaB activation in only 10% of ABC-DLBCL cases. […] This process has been termed 'chronic active BCR signaling' (CABS). The goal of this screen is to find small-molecule inhibitors of the CABS pathway found in ABC-DLBCL lines using a cell-based assay that measures IkappaBalpa stability, which has already been extensively validated in the OCI-Ly3 line (PubChem AID:445; REF: 4). […] The assay uses green (CBG68) and red (CBR) emitting beetle luciferases [Chroma-GloTM developed by Promega Corp.] where the green luciferase is fused to IkappaBalpha and the red luciferase is present in its native state. Both luciferase genes are stably present in the TMD8 human ABC DLBCL cell line, but their expression is under the control of tetracycline-inducible promoters. Following the addition of doxycycline to induce expression of the luciferases, the green luminescence in control cultures rises only slowly because the CBG fusion partner IkappaBalpha is targeted by IKK activity for rapid degradation. In contrast, green luminescence rises rapidly in the presence of proteasome inhibitors or IKK inhibitors. The rise in red luminescence of CBR is not affected by proteasome or IKK inhibitors, and serves as normalization for cell number and nonspecific effects. Compounds were screened as a concentration-titration series that ranged from 46 uM to 3 nM.
# NCGC Assay Protocol Summary: Cells were seeded in 1536-well plates at 5000 cells/4uL in IMDM medium containing 0.5% FBS, w/o phenol red, 1% penicillin/streptomycin. Then, 23 nL of compounds or DMSO were delivered to each well using a pin tool. One uL 20ng/ml doxycycline was then dispensed into white solid 1536-well plates and the plates were incubated at 37C/5% C02 in a cell incubator for 4 hrs. Then 4 uL luminescent substrate mix (in-house prepared: 150 mM Tris-Cl, pH 7.6, 3 mM MgCl2, 1% Triton X-100, 5 mM DTT, 0.2 mM CoA, 0.15 mM ATP, 5 mM D-luciferin, final concentrations) was added to each well. The plate was incubated at r.t. for 10-15 min. The plates were measured on a ViewLux plate reader for green luminescence (540/20 nm filter) and red luminescence (618/8 nm filter). The green and red luminescent signals were corrected for red and green luminescence filter overlap using previously determined filter calibration constants (determined using the procedure outlined in the Promega Technical Manual; REF 4). The %Activity was determined from the ratio of corrected green/red luminescent values. MG132 were used as control. […] Red luminescent %Activity was normalized to the difference between red luminesence in basal cells (0%Activity) and zero luminescence (-100% Activity). […]
# Potency is the fitted concentration of half-maximal effect.
row,Compound,Potency
1,Cc1ccc2c(CN3CCN(S(=O)(=O)c4ccccc4C(F)(F)F)CC3)cc(=O)oc2c1,inactive
2,COC(=O)[C@]1(Cc2ccccc2)N[C@H](CN(C)S(=O)(=O)c2ccc(OC(F)(F)F)cc2)[C@@H]2C(=O)N(C)C(=O)[C@@H]21,inactive
3,Cc1ccc(N2CC(C(=O)N3CCC4(CC3)CC(=O)c3ccccc3O4)CC2=O)cc1C (stereo unspecified),inactive
4,Brc1ccc(CN2CC[C@H]3C=CCc4cccc(c43)C2)cc1,inactive
5,COc1ccc(S(=O)(=O)N2CCCCCC2)cc1C(=O)N(C)Cc1cccc(OC)c1OC,inactive
6,COc1ccc(-c2cc(=O)oc3cc(OC(C)C(=O)Nc4ccc(CN5CCOCC5)cc4)ccc23)cc1 (stereo unspecified),inactive
7,COc1ccc(C)cc1NC(=O)c1cc(-c2ccccc2)nc2c1cnn2C(C)C,inactive
8,COc1ccc(Cl)cc1NC(=O)CN(C)C(=O)c1cc2ccccc2cc1OC,inactive
9,COC(=O)c1cc(C(=O)NC(C)C2CC3CCC2C3)cc([N+](=O)[O-])c1 (stereo unspecified),inactive
10,CCc1ccc(C(=O)NNC(=O)C2CCN(c3ncnc4sc(C)c(C)c34)CC2)cc1,inactive
11,O=C(OCc1cc(=O)n2ccsc2n1)C1(c2ccc(Cl)cc2)CC1,inactive
12,COc1ccc(OCCCC(=O)Nc2cccc(S(=O)(=O)N3CCCCCC3)c2)cc1,inactive
13,Cc1cccc(N(Cc2ccccc2)C(=O)c2cc(S(=O)(=O)N3CCOCC3)ccc2F)c1,inactive
14,O=S(=O)(NC1CCN(S(=O)(=O)c2ccc3c(c2)OCCO3)CC1)c1c(F)cccc1F,inactive
15,NC(=O)c1ccccc1N(Cc1ccccc1)S(=O)(=O)c1ccccc1,inactive
16,C[C@H]1COC(=O)[C@H](CC(=O)OC(C)(C)C)C/C=C\C[C@@H](CC(=O)N[C@H](CO)Cc2ccccc2)C(=O)N1,inactive
17,CC(NC(=S)Nc1ccc(OC(F)F)cc1)c1ccc(F)cc1 (stereo unspecified),inactive
18,COc1cccc(CNC(=O)COc2cc(O)c3c(c2)OC(C)(C)CC3=O)c1,inactive
19,COc1ccc(-c2sc3ccccc3c2-c2ccc(OCCN3CCOCC3)cc2)cc1,inactive
20,COc1ccc(NC(=O)c2sc(N)nc2-c2ccccc2)cc1,12.6 µM (active)
21,CCOC(=O)N1CCN(S(=O)(=O)c2ccc(OC)cc2)CC1,inactive

row,Compound,Potency
1,Cc1cccc(NC(=O)c2ccc(S(=O)(=O)N(C)c3ccccc3)cc2)n1,inactive
2,COc1ccc2sc(-c3ccccc3OC)c(-c3ccc(OCCN4CCCC4)cc3)c2c1,inactive
3,COc1ccccc1-c1oc2ccccc2c1C#CCCCCO,inactive
4,COc1ccccc1CNC(=O)c1ccc(Cl)c(S(=O)(=O)N2CCCC2)c1,inactive
5,CCOc1ccc(S(=O)(=O)Nc2ccc(C(=O)NCCCN3CCCC3=O)cc2)cc1,inactive
6,O=C(CNS(=O)(=O)c1ccc2c(c1)OCCCO2)N1CCN(c2ccc(F)cc2)CC1,inactive
7,CC(C)(C)OC(=O)C[C@@H]1C/C=C\C[C@H](CC(=O)N[C@@H](CO)Cc2ccccc2)C(=O)N[C@H](Cc2ccccc2)COC1=O,inactive
8,C/C(=N\NC(=S)NC(C)C)c1ccc(C(C)(C)C)cc1,inactive
9,CSc1ccccc1NC(=O)c1cnc2sc(C)cn2c1=O,inactive
10,Cc1ccccc1-c1cc(C(=O)NCc2cccs2)n(CC2CC(c3cccnc3)=NO2)n1 (stereo unspecified),inactive
11,Cc1ccc(C(=O)CN2C(=O)NC3(CCc4ccccc43)C2=O)c(C)c1 (stereo unspecified),inactive
12,Cc1ccc(NC(=O)c2ccc(Cl)nc2)cc1S(=O)(=O)N1CCOCC1,inactive
13,COC(=O)c1ccc(/C=C/c2c(-c3ccc(OC)cc3)sc3ccccc23)cc1,inactive
14,O=C(COC(=O)COc1cccc(F)c1)NCC1CCCCC1,inactive
15,C=CC[C@H](CC(=O)OC(C)(C)C)C(=O)OC[C@H]1CCCN1C(=O)[C@H](CC=C)CC(=O)N(CCO)Cc1ccccc1,inactive
16,COc1cccc(NC(=O)COC(=O)c2ccc3ccccc3n2)c1,inactive
17,COc1ccc(CNC(=O)C[C@H]2C[C@H](C(=O)N3CCOCC3)[C@@]3(CCC4CCCC4)c4[nH]c5ccc(Cl)cc5c4CCN3C2=O)cc1OC,inactive
18,C/C=C/c1ccc(OCC(=O)NNC(=O)CN(C)S(=O)(=O)c2ccc(C)cc2)c(OC)c1,inactive
19,CCCCCCSc1ccc([C@@H]2[C@@H]3C(=O)N(CC)C(=O)[C@@H]3[C@]3(C(=O)OC)CCCCN23)cc1OC,inactive
20,CCN(C[C@H]1N[C@@](Cc2ccccc2)(C(=O)OC)[C@H]2C(=O)N(Cc3ccccc3)C(=O)[C@@H]12)C(=O)c1ccc(C)cc1,inactive
21,COc1ccc(NC(=O)c2cnc(NS(=O)(=O)c3ccccc3)nc2)cc1,inactive

row,Compound,Potency
1,CN(CC(=O)Nc1ccc(OC(F)F)cc1)S(=O)(=O)/C=C/c1ccccc1,inactive
2,Cc1c(C(=O)Nc2cccc(S(=O)(=O)N3CCOCC3)c2)oc2ccccc12,inactive
3,COc1cc(/C=C2\Oc3ccc(C#Cc4ccc(O)cc4)cc3C2=O)cc(OC)c1,inactive
4,COc1cc(C#Cc2ccc3cc(CCCO)oc(=O)c3c2)cc(OC)c1,14.6 µM (active)
5,CN=C(Nc1cccc(S(=O)(=O)N2CCOCC2)c1)c1ccccc1,inactive
6,COc1cccc(-c2sc3ccc(OC)cc3c2-c2ccc(OCCN3CCCCC3)cc2)c1,18.4 µM (active)
7,COc1ccc(C2CC(=O)Nc3cc(C)c(C)cc32)c(OC)c1OC (stereo unspecified),inactive
8,CC(C(=O)Nc1ccc(S(=O)(=O)N2CCCC2)cc1)N(C)Cc1ccc(F)cc1 (stereo unspecified),inactive
9,Cc1ccc(NC(=O)CN(C)C(=O)c2cccc(S(=O)(=O)N3CCCC3)c2)cc1,inactive
10,O=C(O[C@@H]1[C@H](Cc2ccccc2)NS(=O)(=O)[C@H]2C[C@@H]3C=C[C@]12O3)c1ccccc1Br,inactive
11,Nc1cc(N)nc(SCC(=O)Nc2cccc(S(=O)(=O)N3CCCCC3)c2)n1,inactive
12,O=S(=O)(NCCCCCCNS(=O)(=O)c1c(F)cccc1F)c1ccc2c(c1)OCCO2,inactive
13,COC(=O)[C@]1(CC(C)C)N[C@H](c2ccc(SC3CCCCC3)cc2)[C@@H]2C(=O)N(C)C(=O)[C@@H]21,inactive
14,O=C1C=CN2CCCC2CC1 (stereo unspecified),inactive
15,CCN(CC)S(=O)(=O)c1ccc(N2CCOCC2)c(NC(=O)C(C)Oc2ccc(F)cc2)c1 (stereo unspecified),inactive
16,COc1ccc(CNC(=O)/C(C#N)=C/c2cccc(OC)c2OC)cc1,11.2 µM (active)
17,CC(=O)Nc1ccc(S(=O)(=O)NCCC(=O)N2CCN(c3ccccc3Cl)CC2)cc1,inactive
18,COc1ccc(NC(=O)CCC(=O)N2CCN(S(=O)(=O)c3ccc(C)cc3)CC2)c(OC)c1,inactive
19,O=C1COc2ccc(C(=O)CSc3ccc(Br)cc3)cc2N1,inactive

# Source: PubChem BioAssay AID493014 (National Center for Advancing Translational Sciences (NCATS), 2011)
